For 18 molecules, outcome and AC50 results are on record in PubChem BioAssay (EPA / NIEHS).

What all share (conditions): mRNA level, 48 h; actives raise or lower the signal
Read-out in assay [1]: Bcl-2 (BAX) gene, BAX (gene 581)
The experiment in a line: LTEA_HepaRG_BAX: Life Technologies and Expression Analysis (LTEA) Assay for Bcl-2 (BAX) gene using HepaRG (AID 2283470). A digest of the protocol: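 Differentiated HepaRG cells exposed 48 h in serum-free induction medium, eight half-log concentrations from 100 uM, in duplicate, 0.5% DMSO vehicle. BAX mRNA by TaqMan qRT-PCR, normalised to ACTB, GAPDH and POLR2A.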

Read-out in assay [2]: adenosine kinase (ADK) gene, ADK (gene 132)
The experiment in a line: LTEA_HepaRG_ADK: Life Technologies and Expression Analysis (LTEA) Assay for adenosine kinase (ADK) gene using HepaRG (AID 2283471). A digest of the protocol: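 Read-out is ADK transcript level measured by qRT-PCR and normalised to three housekeeping genes. Cells are human HepaRG, dosed for 48 h at up to 100 uM in 0.5% DMSO. Gain or loss of signal is fitted against DMSO controls.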

Read-out in assay [3]: Alpha-fetoprotein (AFP) gene, AFP (gene 174)
Description: LTEA_HepaRG_AFP: Life Technologies and Expression Analysis (LTEA) Assay for Alpha-fetoprotein (AFP) gene using HepaRG (AID 2283472). Summed up: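 Differentiated human HepaRG cells exposed 48 h in serum-free induction medium, 8-point half-log series from 100 uM in 0.5% DMSO, duplicate. AFP mRNA by qRT-PCR, normalized to ACTB, GAPDH, POLR2A; bidirectional fit vs DMSO.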

Read-out in assay [4]: BCL2L11 (gene 10018)
Description: LTEA_HepaRG_BCL2L11: Life Technologies and Expression Analysis (LTEA) Assay for Bcl-2 (BCL2L11) gene using HepaRG (AID 2283473). Summed up:
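Human hepatic HepaRG cultures are treated 48 h with test chemicals (maximum 100 uM, 0.5% DMSO vehicle). Expression of BCL2L11 is measured by qRT-PCR against ACTB, GAPDH and POLR2A, with activity in either direction scored relative to vehicle.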

Read-out in assay [5]: Apolipoprotein A-V (APOA5) gene, APOA5 (gene 116519)
Description: LTEA_HepaRG_APOA5: Life Technologies and Expression Analysis (LTEA) Assay for Apolipoprotein A-V (APOA5) gene using HepaRG (AID 2283474). Summed up:
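Concentration-response of APOA5 expression in HepaRG: eight half-log doses to 100 uM, 48 h, qRT-PCR normalized to ACTB/GAPDH/POLR2A, bidirectional fitting with 0.5% DMSO as baseline.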

Read-out in assay [6]: Apoptosis regulator Bcl-2 (Homo sapiens) (UniProt P10415)
The experiment in a line: LTEA_HepaRG_BCL2: Life Technologies and Expression Analysis (LTEA) Assay for Bcl-2 gene using HepaRG (AID 2283475). A digest of the protocol:
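Differentiated human HepaRG cells in serum-free induction medium exposed 48 h, in duplicate, to 8-point half-log series from 100 uM in 0.5% DMSO. BCL2 mRNA by qRT-PCR (TaqMan/Fluidigm), normalized to ACTB, GAPDH, POLR2A; bidirectional fit against DMSO.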

Read-out in assay [7]: Bcl-2 (BID) gene, BID (gene 637)
The experiment in a line: LTEA_HepaRG_BID: Life Technologies and Expression Analysis (LTEA) Assay for Bcl-2 (BID) gene using HepaRG (AID 2283476). A digest of the protocol: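 Gene expression by qRT-PCR in HepaRG cells after 48 h exposure, duplicate wells, eight half-log concentrations topping at 100 uM in 0.5% DMSO. Normalized to ACTB, GAPDH, POLR2A; bidirectional fitting relative to DMSO.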

Read-out in assay [8]: Caspase-3 (Homo sapiens) (UniProt P42574)
The experiment in a line: LTEA_HepaRG_CASP3: Life Technologies and Expression Analysis (LTEA) Assay for cysteine-aspartic acid protease (CASP3) using HepaRG (AID 2283477). Summed up:
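Transcript-level assay: CASP3 mRNA in human HepaRG after 48 h treatment, eight half-log concentrations from 100 uM in 0.5% DMSO, quantified by qRT-PCR.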

Read-out in assay [9]: Cytochrome P450 (CYP24A1), CYP24A1 (gene 1591)
The experiment in a line: LTEA_HepaRG_CYP24A1: Life Technologies and Expression Analysis (LTEA) Assay for Cytochrome P450 (CYP24A1) using HepaRG (AID 2283478). A digest of the protocol: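 Gene expression of CYP24A1 by TaqMan qRT-PCR in HepaRG after 48 h treatment, highest concentration 100 uM; activity fitted in both directions relative to DMSO vehicle.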

Read-out in assay [10]: Cytochrome P450 (CYP1A2), CYP1A2 (gene 1544)
The experiment in a line: LTEA_HepaRG_CYP1A2: Life Technologies and Expression Analysis (LTEA) Assay for Cytochrome P450 (CYP1A2) using HepaRG (AID 2283479). Summed up:
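In duplicate wells, HepaRG cultures maintained in 0.5% DMSO were treated 48 h across an 8-point, half-log series topping at 100 uM; phenobarbital (1 mM) served as induction control. Expression was read by qRT-PCR.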

The term AC50 denotes the midpoint of the concentration-response curve, whichever way the signal moves.

Activity calls are given as the source filed them. The calls were made as follows: active = hit-call score of the fitted dose curve at least 0.9, where 1 is the maximum; inactive = score below 0.9.

Chain of Apoptosis regulator Bcl-2 (Homo sapiens) (P10415 whole entry, looked up): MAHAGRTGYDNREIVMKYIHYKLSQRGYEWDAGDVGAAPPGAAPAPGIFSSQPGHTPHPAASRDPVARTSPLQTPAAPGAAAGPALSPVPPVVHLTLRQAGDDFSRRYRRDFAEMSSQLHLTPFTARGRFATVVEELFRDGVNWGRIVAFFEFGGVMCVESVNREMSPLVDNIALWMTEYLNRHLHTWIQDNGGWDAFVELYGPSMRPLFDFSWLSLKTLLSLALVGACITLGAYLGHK
Chain of Caspase-3 (Homo sapiens) (P42574 whole entry, looked up): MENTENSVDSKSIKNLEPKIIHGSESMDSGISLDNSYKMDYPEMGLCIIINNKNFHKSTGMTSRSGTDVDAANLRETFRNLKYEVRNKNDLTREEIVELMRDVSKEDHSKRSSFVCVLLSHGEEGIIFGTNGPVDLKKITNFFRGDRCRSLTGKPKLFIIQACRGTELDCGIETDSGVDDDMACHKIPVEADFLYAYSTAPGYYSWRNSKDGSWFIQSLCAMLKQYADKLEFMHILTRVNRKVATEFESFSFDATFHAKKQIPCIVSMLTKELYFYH

With `CSC(=O)c1c(C(F)F)nc(C(F)(F)F)c(C(=O)SC)c1CC(C)C`, the result in assay [1], in [2], in assay [4], in assay [5], in assay [7] and in assay [8] was inactive. Besides, the result in [9] and in assay [10] was inactive. The AC50 in assay [3] and in assay [6] was 49.8 µM (active) throughout.

Regarding `CC(C)N1C(=O)N(c2ccccc2)CSC1=NC(C)(C)C`, the AC50 in [1] is 77.4 µM (active); in [3], 64.4 µM (active); in assay [5], 81.8 µM (active); in [6], 78.7 µM (active). Further, the outcome in assay [2], in [4], in assay [8] and in [9] was inactive.

`CCCC(=NOCC)C1=C(O)CC(CC(C)SCC)CC1=O` (stereo unspecified): the call in assay [1], in assay [2], in assay [3], in assay [4], in assay [5] and in [6] was inactive. The molecule was called inactive in assay [8], in assay [9] and in assay [10].

For the molecule `Clc1nc(Cl)nc(Nc2ccccc2Cl)n1`, the result in [1], in assay [2], in assay [3], in assay [4], in assay [5] and in assay [6] was inactive. For the same molecule, the result in assay [8] and in [9] was inactive.

Consider `CCOc1nc(C(Cl)(Cl)Cl)ns1`, for which the AC50 in assay [1] is 1.39 µM (active); in [2], 1.06 µM (active); in assay [3], 1.77 µM (active); in assay [4] it was 0.862 µM (active); in assay [5], 1.44 µM (active); in assay [6] it was 1.51 µM (active). Also, the AC50 was 1.05 µM (active) in assay [8], 1.93 µM (active) in assay [9] and 0.939 µM (active) in [10].

On to `Cc1cc(C)nc(Nc2ccccc2)n1`, for which the result in assay [1], in assay [2], in assay [3], in assay [4], in assay [5] and in assay [6] was inactive. Also, the molecule was called inactive in assay [8] and in [9]. Also, the AC50 in [10] is 88.8 µM (active).

In the case of `COc1cc(OC)nc(NC(=O)NS(=O)(=O)c2ncccc2OCC(F)(F)F)n1`, the result in assay [1], in [2], in assay [3], in [4], in assay [5] and in assay [6] was inactive. In addition, the result in assay [8], in assay [9] and in assay [10] was inactive.

Regarding `Cc1ccc(N=CN(C)C=Nc2ccc(C)cc2C)c(C)c1`, the result in [1], in [2], in [3], in [4], in assay [5] and in assay [6] was inactive. Also, the outcome in [8] and in assay [9] was inactive.

As for `CC1(C)C(C=C(Cl)Cl)C1C(=O)OC(C#N)c1cccc(Oc2ccccc2)c1` (stereo unspecified), the outcome in assay [1], in [2], in assay [3], in assay [4], in [5] and in assay [6] was inactive. The outcome in assay [8] and in [9] was inactive. Besides, the AC50 in [10] is 21.9 µM (active).

On to `CCC(C)n1c(=O)[nH]c(C)c(Br)c1=O` (stereo unspecified), for which the result in assay [1], in assay [2], in assay [5], in [6], in assay [8] and in assay [9] was inactive. For the same molecule, the AC50 in assay [3] was 35.5 µM (active); in assay [4] it was 20.7 µM (active); in [10], 8.92 µM (active).

Take `CC(C)Nc1nc(Cl)nc(NC(C)C)n1`: the molecule was classed as inactive in assay [1], in [2], in [4], in [5], in assay [6] and in [8]. Besides, the molecule was called inactive in [9]. Also, the AC50 in assay [3] was 24.8 µM (active).

As to `CNC(=O)N(C)c1nnc(C(C)(C)C)s1`, the molecule was called inactive in assay [1], in [2], in assay [3], in assay [4], in assay [5] and in assay [6]. For the same molecule, the molecule was classed as inactive in [8] and in [9]. Also, the AC50 in assay [10] was 50 µM (active).

For `CCCCC(C#N)(Cn1cncn1)c1ccc(Cl)cc1` (stereo unspecified), the call in [1], in assay [2], in assay [4], in assay [5], in [6] and in [8] was inactive. In addition, in assay [9], the molecule was classed as inactive. Moreover, the values for the AC50 in [3] and in assay [10] were 67 µM (active) and 19.3 µM (active), respectively.

Regarding `CO/N=C(/C1=NOCCO1)c1ccccc1Oc1ncnc(Oc2ccccc2Cl)c1F`, the half-maximal activity concentration (AC50) in assay [1] was 31.3 µM (active); in assay [3] it was 18.2 µM (active); in [4] it was 27.7 µM (active); in assay [5], 23.6 µM (active); in [6] it was 29.7 µM (active). Besides, the result in [2], in [8] and in [9] was inactive.

For `CCOP(=O)(OCC)Oc1nc(Cl)c(Cl)cc1Cl`, the outcome in assay [1], in assay [2], in [8], in assay [9] and in assay [10] was inactive. The AC50 is 75.9 µM (active) in assay [3], 76.6 µM (active) in assay [4], 83.8 µM (active) in assay [5] and 68.4 µM (active) in [6].

Turning to `CC(C)(C)C(=O)C(Oc1ccc(Cl)cc1)n1cncn1` (stereo unspecified), the molecule was classed as inactive in assay [1], in assay [2], in [3], in [4], in [5] and in assay [6]. The molecule was called inactive in assay [8] and in [9].

With `Nc1cnn(-c2ccccc2)c(=O)c1Cl`, the call in assay [1], in [2], in assay [3], in [4], in assay [5] and in assay [6] was inactive. Moreover, the molecule was classed as inactive in assay [8] and in assay [9]. Moreover, the AC50 in assay [10] is 80.6 µM (active).

On to `C=C(C)CN(CC)c1c([N+](=O)[O-])cc(C(F)(F)F)cc1[N+](=O)[O-]`, for which the result in [1], in assay [2], in [3], in assay [4], in [5] and in assay [6] was inactive. For the same molecule, the call in [8] and in assay [9] was inactive.
